About 79,000 compounds went through this panel and 15% of them were active in at least one assay; those are over-represented in the sample as a whole. No stated cut-off is given here; in the data, active means growth inhibition above about 70%; inactive means the rest.
What was measured:
[1] = NCI Yeast Anticancer Drug Screen. Data for the rad50 strain (AID 155);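 further: 0% = growth of vehicle-only cultures of the same strain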; conditions: S. cerevisiae rad50 strain growth inhibition; at 50.0 µM; active compounds read high
Outline: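 Inhibition values express reduced yeast growth in compound-treated cultures relative to vehicle-treated controls.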

[2] = NCI Yeast Anticancer Drug Screen. Data for the mec2-1 strain (AID 157); conditions: S. cerevisiae mec2-1 strain, at 50.0 µM, active compounds read high
Outline: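 Readout is yeast growth inhibition, normalised to vehicle-treated controls, in the mec2-1 strain exposed to compound.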

[3] = NCI Yeast Anticancer Drug Screen. Data for the sgs1 mgt1 strain (AID 161);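 further: 0% = growth of cultures given vehicle only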; conditions: S. cerevisiae sgs1 mgt1 strain, at 50.0 µM, active compounds read high
Outline: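 Compounds are added to genetically altered yeast, and growth is compared with cultures given vehicle alone to give percent inhibition.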

[4] = NCI Yeast Anticancer Drug Screen. Data for the cln2 rad14 strain (AID 165);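 further: 0% = growth equal to vehicle treated cultures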; conditions: S. cerevisiae cln2 rad14 strain, at 50.0 µM, active compounds read high
Outline: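 Relative to vehicle controls, growth inhibition of compound-treated cln2 rad14 yeast was recorded.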

[5] = NCI Yeast Anticancer Drug Screen. Data for the bub3 strain (AID 167); conditions: S. cerevisiae bub3 mutant strain, at 50.0 µM, active compounds read high
Outline: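 Steps: expose the mutant yeast strain to compound; grow alongside vehicle-treated cultures; measure growth; express inhibition against the vehicle cultures.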

[6] = NCI Yeast Anticancer Drug Screen. Data for the mlh1 rad18 strain (AID 175); conditions: S. cerevisiae mlh1 rad18 strain growth inhibition; at 50.0 µM; active compounds read high
Outline: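 Test agents were incubated with a yeast strain of defined genotype (DNA damage repair defect). Inhibition of growth was derived by comparison with vehicle-exposed cultures.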

Measured: growth inhibition

O=S1(=O)NC2CCC3NS(=O)(=O)NC4CCC(N1)N4S(=O)(=O)N23 (stereo unspecified)
inactive: [1] -3.75% | [2] -17.4% | [3] -4.1% | [4] 6.6% | [5] -0.55% | [6] -8.25%

Cc1nc(N)sc1C
inactive: [1] 12.7% | [2] -26.9% | [3] 16.6% | [4] 7.7% | [5] 25.6% | [6] 26.2%

NC1(C(=O)OCc2ccccc2)CCCC1
inactive: [1] 18.6% | [2] -5.45% | [3] -14.1% | [4] 1.9% | [5] -1.7% | [6] 37.9%

CC(=O)c1cc(C(C)=O)c(CC(=O)C(=O)Nc2cccc(C)c2C)nc1CC(=O)C(=O)Nc1cccc(C)c1C
inactive: [1] 2.9% | [2] -6.3% | [3] 16.5% | [4] -19.2% | [5] -9.6% | [6] -18.5%

Oc1ccc(O)c2c1CC=CC2
inactive: [1] 12.2% | [2] 22.6% | [3] 27.9% | [4] 13% | [5] 18.3% | [6] 16.4%

CC1CCCCC(=O)N1 (stereo unspecified)
inactive: [1] 11.6% | [2] 13.4% | [3] 27.7% | [4] 5.1% | [5] 18.6% | [6] -1.35%

N#CC(C#N)=C(N)/C(C#N)=C/c1ccc2ccccc2n1
inactive: [1] -0.25% | [2] -11.2% | [3] -5.75% | [4] 12.8% | [5] -5.45% | [6] -12.2%

Cc1c2c(cc3c1CCC1(C)C3CCC1C(C)/C=C/C(C)C(C)C)CC(O)CC2 (stereo unspecified)
inactive: [1] 6.65% | [2] 11.8% | [3] 2.6% | [4] -0.2% | [5] -3% | [6] 20.5%

O=S1(=O)C(c2ccccc2Cl)=C(O)C(O)=C1c1ccccc1Cl
inactive: [1] -0.6% | [2] -35.4% | [3] 5.05% | [4] 6% | [5] -2.1% | [6] 11.2%

O=[N+]([O-])c1ccc(-c2nnn(C3CC3)c2N2CCCCC2)cc1
inactive: [1] -7.85% | [2] -5.6% | [3] -3.4% | [4] -0.5% | [5] -4.35% | [6] 5.15%

S=C(NCN1CCNCC1)C(=S)NCN1CCNCC1
inactive: [1] -14.2% | [2] -9.55% | [3] -6.1% | [4] -12.1% | [5] -4.05% | [6] -9.6%

COc1ccc(NC(=O)CC(=O)N2N=C(N(c3ccccc3)c3ccccc3)CC2c2ccccc2)cc1 (stereo unspecified)
inactive: [1] 4.75% | [2] 2.05% | [3] 12.2% | [4] 26.3% | [5] 17.6% | [6] -29.8%

COc1cc2nc(C(O)C(O)c3nc4cc(OC)c(OC)cc4[nH]3)[nH]c2cc1OC (stereo unspecified)
inactive: [1] -8% | [2] 3.35% | [3] 19.6% | [4] 6.85% | [5] -1.1% | [6] 38.7%

CC(=O)NC(C=O)OCC=O (stereo unspecified)
inactive: [1] 0% | [2] 17.9% | [3] -22.3% | [4] 0.55% | [5] -29.1% | [6] -46.9%

O=C1C(Cl)(Cl)C(=O)C(Cl)(Cl)C(=O)C1(Cl)Cl
inactive: [1] 20.2% | [2] 24.5% | [3] 47% | [4] 0.4% | [5] 16.3% | [6] 31.7%

CC(=O)O[C@H]1CC[C@@]2(C)C(=CC(=O)[C@H]3[C@@H]4CC[C@H]([C@H](C)CCCC(C)C)[C@@]4(C)CC[C@@H]32)C1
inactive: [1] 10.8% | [2] 19.1% | [3] 39% | [4] 36% | [5] 5.9% | [6] 46%

N#CCCCN1C(=O)c2ccccc2C1=O
inactive: [1] -22.1% | [2] -18.9% | [3] -8.25% | [4] 21% | [5] -15.5% | [6] -18.4%

COc1ccc(C)cc1S(=O)(=O)c1ccc(C)cc1[N+](=O)[O-]
inactive: [1] 6.6% | [2] -2.85% | [3] 2.15% | [4] 34.5% | [5] 23.3% | [6] -15.4%

CCOC(=O)CC(C#N)C(C)C(=O)OCC (stereo unspecified)
inactive: [1] 2.3% | [2] 1.3% | [3] 0.4% | [4] 6.5% | [5] 0.9% | [6] -0.35%

CC(C)(C)N=c1n(C(C)(C)C)oc(=O)n1C(C)(C)C
inactive: [1] -11.8% | [2] -34% | [3] -25.1% | [4] -2.95% | [5] -27.9% | [6] -11.9%

CCOC(=O)C1=C(N)n2c(s/c(=C/c3ccc(N(C)C)cc3)c2=O)=C(C(=O)OCC)C1c1ccc(N(C)C)cc1 (stereo unspecified)
inactive: [1] -7.3% | [2] -19.1% | [3] -9.1% | [4] -7.2% | [5] 3.4% | [6] -7.3%

Cn1nc(-c2ccccc2)c(C(=O)/C=C/c2ccc(F)cc2)c(N2CCCCC2)c1=O
inactive: [1] 2.55% | [2] 8.55% | [3] -0.95% | [4] 28.2% | [5] 4.1% | [6] 10.2%

CCCCCCCCCCCCSC(=O)CCC(=O)O
inactive: [1] -49.5% | [2] -11.9% | [3] 13.8% | [4] -29.9% | [5] 1.85% | [6] 10.1%

Clc1ccc(-c2nnc(C34CC5CC(CC(C5)C3)C4)o2)cc1
inactive: [1] -12.1% | [2] -8.65% | [3] -11.3% | [4] 2.3% | [5] -8.5% | [6] -18.6%

CCOC(=O)C1C(C)=CC(=O)CC1C(C)C (stereo unspecified)
inactive: [1] 4.1% | [2] -8.5% | [3] 5.7% | [4] -20.6% | [5] -15.8% | [6] 5.2%

Cn1cc(-n2[nH]c(=O)n(-c3ccccc3)c2=O)c(=O)n(C)c1=O
inactive: [1] -50% | [2] 8.2% | [3] -1.1% | [4] -21.3% | [5] 16.1% | [6] 13.3%

O=C1c2cc(Cl)ccc2NC(O)c2cccn21 (stereo unspecified)
inactive: [1] 3.45% | [2] 1.8% | [3] -4.3% | [4] -20.9% | [5] -11.4% | [6] -0.55%

CCOC(=O)C(C(C)=O)C(c1ccc(N(C)C)cc1)C(C(C)=O)C(=O)OCC (stereo unspecified)
inactive: [1] 8.75% | [2] -7% | [3] 7.75% | [4] -6.2% | [5] -4% | [6] 9.45%

S=C1N=C(Cl)C2(NN1)c1ccccc1-c1ccccc12
inactive: [1] 17.9% | [2] -16.1% | [3] -1.15% | [4] -14.5% | [5] -11.7% | [6] 32%

Oc1ccc(-c2ccc(Br)cc2)cc1
inactive: [1] -25.1% | [2] -6% | [3] -14.4% | [4] -2% | [5] -31.8% | [6] -14.8%

CC1CC[C@@]23CCC4(C)[C@@](C=CC5[C@@]6(C)CCC(=O)C(C)(C)C6CC[C@]54C)(OC2=O)[C@@H]3[C@H]1C (stereo partly specified)
inactive: [1] -14.8% | [2] -17.6% | [3] -14.7% | [4] -15.1% | [5] -14.5% | [6] -8.15%

O=C1CN(c2ccccc2)C(=O)CN1/N=C/c1ccc(O)c(O)c1
inactive: [1] -35.2% | [2] 8.75% | [3] -3.25% | [4] 12.7% | [5] -2.55% | [6] -11.2%

CCC/C(=C(\C)c1ccccc1)c1ccccc1
inactive: [1] 46.1% | [2] 33.6% | [3] 37.7% | [4] 14.1% | [5] -11.5% | [6] 33.3%

CCCCCCCCCCCCC#N
inactive: [1] -20.8% | [2] -16.1% | [3] -1.15% | [4] -32.9% | [5] -5.2% | [6] 7.85%

CCCCOc1ccc(C=Nc2ccc(C)cc2)cc1
inactive: [1] -6.15% | [2] -6.2% | [3] -2.45% | [4] -8.5% | [5] 7.3% | [6] -20.7%

CCC(C)NC(=O)c1cccc2c1-c1ccccc1C2=O (stereo unspecified)
inactive: [1] -0.05% | [2] -5.15% | [3] 0.35% | [4] 1.4% | [5] 25.2% | [6] 14.4%

Nc1cccc(C(=O)Nc2ccc3c(O)cc(S(=O)(=O)O)cc3c2)c1
inactive: [1] 15.2% | [2] -3.1% | [3] 11.9% | [4] -30.4% | [5] -12.4% | [6] 7.05%

O=C(OC1COC(n2c(=O)oc3cc([N+](=O)[O-])c([N+](=O)[O-])cc32)C(OC(=O)c2ccccc2)C1OC(=O)c1ccccc1)c1ccccc1 (stereo unspecified)
inactive: [1] -5.15% | [2] 8.6% | [3] 14.4% | [4] -9.15% | [5] -8.55% | [6] 3.35%

COC(=O)C(C(=O)C(=O)Nc1nc2ccc(OC)cc2s1)c1cnc2ccccc2n1 (stereo unspecified)
inactive: [1] -13.2% | [2] -23.2% | [3] -45% | [4] 22.6% | [5] -7.5% | [6] -6.15%

CCCCOC(=O)CC1CCCCC1
inactive: [1] -15.3% | [2] -8.95% | [3] -30.8% | [4] -6.1% | [5] -5.6% | [6] -10.2%

O=C(c1ccccc1)C(Br)C(Br)c1ccc([N+](=O)[O-])cc1 (stereo unspecified)
inactive: [1] 14.7% | [2] 39.9% | [3] 31.4% | [4] 24.2% | [5] -1.9% | [6] 21.6%

Reference: PubChem BioAssay (NCI)
